# Reference: ChEMBL document CHEMBL1961873, “Compounds: GSK PKIS; Assays: Nanosyn kinase panel” (2012)
# Legend:
# [1] = molecular target: RAC-alpha serine/threonine-protein kinase (Homo sapiens) (UniProt P31749); conditions: at 0.1 µM
# [2] = molecular target: RAC-alpha serine/threonine-protein kinase (Homo sapiens) (UniProt P31749); conditions: at 1 µM
# [3] = molecular target: RAC-beta serine/threonine-protein kinase (Homo sapiens) (UniProt P31751); conditions: at 0.1 µM
# [4] = molecular target: RAC-beta serine/threonine-protein kinase (Homo sapiens) (UniProt P31751); conditions: at 1 µM
# [5] = molecular target: RAC-gamma serine/threonine-protein kinase (Homo sapiens) (UniProt Q9Y243); conditions: at 0.1 µM
# [6] = molecular target: RAC-gamma serine/threonine-protein kinase (Homo sapiens) (UniProt Q9Y243); conditions: at 1 µM
# [7] = molecular target: G protein-coupled receptor kinase 6 (Homo sapiens) (UniProt P43250); conditions: at 0.1 µM
# [8] = molecular target: G protein-coupled receptor kinase 6 (Homo sapiens) (UniProt P43250); conditions: at 1 µM
# [9] = molecular target: T1, Rhodopsin kinase GRK7 (Homo sapiens) (UniProt Q8WTQ7); conditions: at 0.1 µM
# T1 sequence (whole entry): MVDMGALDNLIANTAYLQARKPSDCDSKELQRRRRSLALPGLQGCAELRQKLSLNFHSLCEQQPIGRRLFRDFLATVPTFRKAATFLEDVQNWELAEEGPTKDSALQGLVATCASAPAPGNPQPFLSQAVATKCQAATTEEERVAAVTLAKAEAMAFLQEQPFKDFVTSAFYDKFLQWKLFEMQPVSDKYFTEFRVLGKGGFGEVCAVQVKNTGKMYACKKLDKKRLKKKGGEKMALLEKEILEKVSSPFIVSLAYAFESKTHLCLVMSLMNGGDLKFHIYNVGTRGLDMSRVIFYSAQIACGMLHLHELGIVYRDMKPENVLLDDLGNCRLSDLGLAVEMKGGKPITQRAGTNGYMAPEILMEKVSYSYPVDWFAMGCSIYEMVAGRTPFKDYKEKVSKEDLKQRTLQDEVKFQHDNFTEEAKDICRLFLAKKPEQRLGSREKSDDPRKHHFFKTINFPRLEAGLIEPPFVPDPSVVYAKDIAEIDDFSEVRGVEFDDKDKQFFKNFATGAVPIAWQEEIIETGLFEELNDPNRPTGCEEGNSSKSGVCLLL
# [10] = molecular target: T1, Rhodopsin kinase GRK7 (Homo sapiens); conditions: at 1 µM
# Sequence of RAC-alpha serine/threonine-protein kinase (Homo sapiens) (P31749 whole entry): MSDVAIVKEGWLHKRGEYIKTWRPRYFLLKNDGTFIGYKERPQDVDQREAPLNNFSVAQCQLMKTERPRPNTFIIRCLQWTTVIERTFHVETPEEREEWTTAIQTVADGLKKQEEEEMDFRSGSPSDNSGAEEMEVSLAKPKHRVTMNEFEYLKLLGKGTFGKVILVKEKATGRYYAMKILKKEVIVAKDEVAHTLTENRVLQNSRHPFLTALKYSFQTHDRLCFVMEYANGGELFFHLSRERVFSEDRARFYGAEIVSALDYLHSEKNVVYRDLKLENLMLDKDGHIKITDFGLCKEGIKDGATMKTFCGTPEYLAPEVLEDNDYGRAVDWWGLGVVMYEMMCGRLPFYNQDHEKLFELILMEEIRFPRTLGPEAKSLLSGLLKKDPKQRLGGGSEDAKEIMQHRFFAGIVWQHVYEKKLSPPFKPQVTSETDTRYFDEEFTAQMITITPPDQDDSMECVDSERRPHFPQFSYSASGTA
# Sequence of RAC-beta serine/threonine-protein kinase (Homo sapiens) (P31751 whole entry): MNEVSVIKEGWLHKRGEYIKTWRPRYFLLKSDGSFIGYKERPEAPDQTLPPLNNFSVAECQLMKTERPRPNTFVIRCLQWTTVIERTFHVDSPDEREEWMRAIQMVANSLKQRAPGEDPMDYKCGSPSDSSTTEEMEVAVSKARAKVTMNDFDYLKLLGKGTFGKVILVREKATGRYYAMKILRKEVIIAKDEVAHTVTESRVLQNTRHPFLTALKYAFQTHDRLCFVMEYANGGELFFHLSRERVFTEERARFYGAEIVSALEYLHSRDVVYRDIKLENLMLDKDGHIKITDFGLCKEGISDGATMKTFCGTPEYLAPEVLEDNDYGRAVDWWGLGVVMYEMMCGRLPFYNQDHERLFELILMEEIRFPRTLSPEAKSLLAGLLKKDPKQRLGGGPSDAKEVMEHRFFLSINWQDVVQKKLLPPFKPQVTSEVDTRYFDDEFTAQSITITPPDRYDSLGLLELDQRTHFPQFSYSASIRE
# Sequence of G protein-coupled receptor kinase 6 (Homo sapiens) (P43250 whole entry, looked up): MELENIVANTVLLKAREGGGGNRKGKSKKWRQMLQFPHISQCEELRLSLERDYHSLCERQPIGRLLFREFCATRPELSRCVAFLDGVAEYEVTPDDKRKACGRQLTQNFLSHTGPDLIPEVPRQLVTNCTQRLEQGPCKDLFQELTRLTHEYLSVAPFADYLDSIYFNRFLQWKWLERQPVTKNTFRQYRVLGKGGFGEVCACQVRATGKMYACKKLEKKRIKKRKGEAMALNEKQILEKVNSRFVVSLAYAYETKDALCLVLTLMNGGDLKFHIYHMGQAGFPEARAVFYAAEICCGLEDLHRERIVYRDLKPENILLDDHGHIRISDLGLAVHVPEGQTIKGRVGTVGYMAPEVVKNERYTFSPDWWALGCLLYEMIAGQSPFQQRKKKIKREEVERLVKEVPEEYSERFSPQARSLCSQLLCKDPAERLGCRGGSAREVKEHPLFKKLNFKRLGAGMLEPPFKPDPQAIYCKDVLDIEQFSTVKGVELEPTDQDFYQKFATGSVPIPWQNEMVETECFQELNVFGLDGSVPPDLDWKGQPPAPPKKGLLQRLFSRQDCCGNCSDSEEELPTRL
# Sequence of RAC-gamma serine/threonine-protein kinase (Homo sapiens) (Q9Y243 whole entry): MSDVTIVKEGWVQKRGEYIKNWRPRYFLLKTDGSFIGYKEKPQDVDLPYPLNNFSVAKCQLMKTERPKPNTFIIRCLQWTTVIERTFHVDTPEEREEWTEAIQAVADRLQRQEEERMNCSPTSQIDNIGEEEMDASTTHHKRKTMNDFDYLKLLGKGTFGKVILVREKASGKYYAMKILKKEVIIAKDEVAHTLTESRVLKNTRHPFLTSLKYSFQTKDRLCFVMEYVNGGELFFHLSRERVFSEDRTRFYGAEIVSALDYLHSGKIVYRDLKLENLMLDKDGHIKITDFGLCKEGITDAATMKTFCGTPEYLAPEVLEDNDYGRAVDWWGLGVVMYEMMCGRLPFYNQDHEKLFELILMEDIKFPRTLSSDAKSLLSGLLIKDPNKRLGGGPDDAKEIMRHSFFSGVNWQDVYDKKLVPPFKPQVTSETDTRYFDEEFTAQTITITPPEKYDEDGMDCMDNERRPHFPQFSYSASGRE
SMILES,inhibition [1] [%],inhibition [2] [%],inhibition [3] [%],inhibition [4] [%],inhibition [5] [%],inhibition [6] [%],inhibition [7] [%],inhibition [8] [%],inhibition [9] [%],inhibition [10] [%]
CCCN1CCC(Oc2cc(Nc3nc(Nc4cccc(F)c4C(N)=O)c4cc[nH]c4n3)c(OC)cc2Cl)CC1,0.07,1.83,1.14,2.04,1.42,1.06,1.2,1.87,3.39,7.39
CN1CCC(C(=O)Nc2n[nH]c3nnc(-c4ccccc4)cc23)CC1,0.8,0.53,3.48,1.57,2.3,2.79,7.16,14.5,7.52,15.6
CCn1c(-c2nonc2N)nc2c(C#CC(C)(C)O)nc(OC[C@@H](N)c3ccccc3)cc21,38.2,85.2,61.2,91.1,48.4,87.2,-1.09,-0.69,-0.18,16.6
CCn1c(-c2nonc2N)nc2cncc(C(=O)N3CCNCC3)c21,0.91,2.57,2.91,2.21,2.05,5.1,6.32,9.53,7.48,9.01
COC(=O)Nc1nc2cc(Oc3ccc(NC(=O)Nc4cccc(C(=O)O)c4)cc3)ccc2[nH]1,-2.71,-3.33,-3.47,-2.42,-1.3,-3.6,2,-0.77,1.5,-3.21
CC1=C(C(=O)Nc2ccc3[nH]ncc3c2)C(c2ccc(F)cc2)NC(=O)N1 (stereo not given),-0.22,0.8,0.33,1.45,0.5,2.79,5.16,7.3,2.44,6.49
COc1cc(C)c(NC(=O)CN(C)C)cc1Nc1nc(Nc2cccc(F)c2C(N)=O)c2cc[nH]c2n1,1.35,0.96,0.81,1.17,0.86,1.72,12.9,51.2,8.5,28.1
CCn1c(-c2nonc2N)nc2ccncc21,0.31,0.51,0.98,1.01,-0.4,-0.73,0.85,-3.7,0.19,2.02
CS(=O)(=O)CCNCc1nc(-c2ccc3ncnc(Nc4ccc(F)c(Cl)c4)c3c2)cs1,0.62,-0.01,0.07,1.1,1.52,-0.89,1.59,3.85,5.77,-4.62
Cc1ccc(NC(=O)c2ccnc(N3CCCC3)c2)cc1-c1ccc(C(=O)NCC2CC2)cc1,-2.27,-3.57,-1.45,-1.55,-3.88,-2.23,2.49,0.85,5.08,10.4
COc1cc2ncn(-c3cc(OCc4ccccc4Cl)c(C(N)=O)s3)c2cc1OC,-1.2,-0.21,-0.21,0.92,1.15,-1.17,2.37,5.7,-0.82,9.44
COc1cc(C=NNc2ncnc3c2cnn3-c2ccccc2)ccc1O,0.7,-1.12,2.4,-2.91,1.08,-1.19,1.52,-6.34,-0.04,-4.38
CC(C)=Cc1cccc2c1/C(=N/Nc1ccc(S(N)(=O)=O)cc1)C(=O)N2,0.31,0.65,0.76,0.93,2.87,0.49,3.06,8.62,1.04,-0.7
NS(=O)(=O)c1cccc(-c2ccc3c(NC(=O)C4CC4)n[nH]c3c2)c1,-2.14,-1.44,-4.21,-1.31,-1.31,-2.99,1.43,2.82,-7.07,-0.65
CS(=O)(=O)Nc1ccc(N/C=C2\C(=O)Nc3ccccc32)cc1,-2.28,-2.1,-3.92,-2.28,-3.25,1.91,-1.94,0.5,-1.39,-5.45
COc1ccc(-c2nn3ncccc3c2-c2ccnc(Nc3ccc(Cl)c(C(F)(F)F)c3)n2)cc1,0.26,0.27,1.16,0.96,3.64,-0.03,6.26,9.79,4.07,8.67
CCn1c(-c2nonc2N)nc2cnc(Oc3cccc(NC(=O)c4ccc(OCCN5CCOCC5)cc4)c3)cc21,1.6,7.87,2.69,7.74,2.01,7.9,6.32,9.42,1.38,9.5
O=C1NC(=O)C(c2ccccc2Cl)=C1Nc1cccc(O)c1,0.96,1.06,1.74,1.48,0.92,1.56,1.82,2.13,1.36,-6.28
Cn1cc(C=C2C(=O)Nc3cccnc32)c2ccccc21,0.73,0.22,1.08,1.6,1.15,0.99,-1.62,6.18,3.02,10.6
Cc1nn(C)c2cc(N(C)c3ccnc(Nc4cccc(S(N)(=O)=O)c4)n3)ccc12,0.47,0.23,1.6,2.15,1.22,1.54,3.92,3.28,2.2,10.5
CC1=C(C(=O)Nc2ccc3[nH]ncc3c2)C(c2ccc(Cl)c(Cl)c2)CC(=O)N1 (stereo not given),-0.08,1.46,1.11,1.63,0.95,2.81,4.25,7.35,-1.63,-5.21
CS(=O)(=O)CCNCc1ccc(-c2ccc3ncnc(Nc4ccc(OCc5ccccc5)c(Cl)c4)c3c2)o1,-1,-0.87,0.26,0.32,-0.1,-0.63,0.49,0.68,7.87,-3.27
COc1ccc(COc2ccc(Cc3cnc(N)nc3N)cc2OC)cc1,0.82,-0.15,0.33,-0.17,0.61,0.93,-3,-5.27,11,-7.03
Nc1ncnc2occ(-c3ccc(NC(=O)Nc4cc(C(F)(F)F)cc(C(F)(F)F)c4)cc3)c12,-0.23,0.58,1.95,2.09,1.26,1.13,-2.78,-6.02,-0.71,-8.6
O=C1Nc2ccc(C(=O)c3ccco3)cc2C1=Cc1cc(Cl)c(O)c(Cl)c1,0.57,1.08,1.49,0.98,1.75,0.62,29.7,79.6,30.6,54.8
N#Cc1c(NC(=O)c2cccc3ccccc23)sc2c1CCCC2,0.5,0.48,1.74,2.41,1.33,1.85,3.58,3.47,2.52,6.83
O=C1NC(=O)C(c2ccc(Cl)cc2)=C1Nc1ccc(Cl)c(C(=O)O)c1,-1.69,-1.52,-2.06,-1.58,-1.65,-1.06,2.37,-0.84,-5.23,-4.79
CC(=O)Nc1cccc(C#Cc2cncnc2Nc2ccc(OCc3cccc(F)c3)c(Cl)c2)n1,-0.69,0.42,-1.3,-0.21,-1.1,-0.11,0.73,6.19,1.16,11.2
